Assay results: PubChem BioAssay (EPA / NIEHS)
Active and inactive are the calls of the source. Rule for the calls: active = hit-call score of the fitted dose curve at least 0.9, where 1 is the maximum; inactive = score below 0.9.

The compounds below were run on sulfotransferase 2A1 (SULT2A1), SULT2A1 (gene 6822) (assay: LTEA_HepaRG_SULT2A1: Life Technologies and Expression Analysis (LTEA) Assay for sulfotransferase 2A1 (SULT2A1) using HepaRG (AID 2283531)). Details: mRNA level, 48 h; actives raise or lower the signal.
Procedure: LTEA_HepaRG is a cell based, multiplexed-readout assay that uses HepaRG, a human liver cell line, with measurements taken at 48 hours after chemical dosing on a 96-well plate.LTEA_HepaRG_SULT2A1 is one of 102 assay component(s) measured in the LTEA HepaRG cell culture assay. It is a marker of NR mediated transport.Data from the assay component LTEA_HepaRG_SULT2A1 was analyzed into 1 endpoint. This assay endpoint, LTEA_HepaRG_SULT2A1, was analyzed with bidirectional fitting relative to DMSO as the negative control and baseline of activity. Using a type of inducible reporter, measures of mRNA induction for gain or loss-of-signal activity can be used to understand regulation of transcription factor activity. To generalize the intended target to other relatable targets, this assay endpoint is annotated to the transferase intended target family, where the subfamily is sulfotransferase.
A total of 1060 chemcials from the ToxCast library were tested in eight-point concentration-response experiments. Cell culture and cytotoxicity assays were conducted at Thermo Fisher Scientific's Custom Services facility (Madison, WI). A single lot of human HepaRG cells (Thermo Fisher Scientific, Frederick, MD) was used for the cell culture experiments. 96-well format collagen type I coated plates of human HepaRG cells were prepared using established methods. Briefly, cryopreserved HepaRG cells were thawed, plated at a density of approximately 100,000 cells/well in HepaRG Thaw, Plate, and General Purpose media (HPRG770, Thermo Fisher Scientific), and incubated for 48 hours. 0.5% DMSO was selected as vehicle control to balance the requisite need of DMSO in HepaRG cultures to maintain differentiation (for example, baseline metabolism, proportions of hepatocytes vs. cholangiocytes), while enabling further hepatic receptor pathway activation (for example, PXR and CAR) in response to chemical exposure. 48 hours after plating, the culture medium was replaced with HepaRG Serum-Free Incudtion Media. Cells were exposed to each test chemical in duplicate and maintained in CO2 incubators for another 48 hours. Chemical plates were thawed to room temperature and 200x concentrations of treatment groups were prepared. 8-point conentration-reponse curves were made with the highest exposure at 100 uM, followed by half-log dilutions, all in 0.5% DMSO. Each test plate contained variouse controls, induction positive controls (1mM phenobarbital), cytotoxicity positive controls ([…] aflatoxin B1), vehicle controls (0.5% DMSO), and total lysis controls (0.5% DMSO). Cell morphology images were taken using an Essen IncuCyte FLR automated microscope, with six 96-well plates imaged in about 24 minutes. Images were captured and exported and JPEG files. Spent culture media was transfered to black-well plates for the LDH assay, and remaining media was sorted at -80 C for later use. Cells were treated with RLT buffer and frozen until shipped for gene expression analysis. Total RNA was isolated from the cell suspension in 75 uL of Buffer RLT (Qiagen, Germantown, MD 20874) by Quintiles/Expression Analysis (Durham, NC) using a custom isolation procedure. Total RNA from each plate well was transferred to a preamplification plate. Fluidigm's 96.96 Dynamic ArrayTM (Fluidigm, Amsterdam, the Netherlands) technology was used for gene expression analyses by quantitative reverse transcription polymerase chain reaction (qRT-PCR, performed by Quintiles/Expression Analysis, Durham, NC)89. Standard TaqManTM Assays (Applied Biosystems/ThermoFisher Scientific, Foster City, CA) were used to assess the expression of 93 genes selected based on their selectivity and sensitivity to important hepatic receptors known to be modulated by environmental chemicals; importance in human hepatocyte functionality; and hepatotoxicity. […]

AC50, active:
C[C@]12CC[C@@H]3c4ccc(O)cc4CC[C@H]3[C@@H]1CC[C@H]2O 6.71 µM
Cc1oc2c(NC(=O)c3c(Cl)cccc3Cl)cccc2c1C(C)(C)O 68.1 µM
CCN(Cc1cccnc1)C(=O)c1cccc(Cl)c1[C@]1(C)C(=O)N(Cc2ccc(OC)cc2OC)c2ccc(Cl)cc21 25.3 µM
CC(C)(c1cc(Br)c(O)c(Br)c1)c1cc(Br)c(O)c(Br)c1 91.4 µM
COc1ccc2cc(S(=O)(=O)N[C@H](CC(=O)N[C@H](Cc3ccc(CN4[C@H](C)CCC[C@@H]4C)cc3)C(=O)N(C)C(C)C)c3ccc4c(c3)OCO4)ccc2c1 75.2 µM
c1ccc(C[n+]2cccc3ccccc32)cc1 32.4 µM
CC(=O)N1CCN(c2ccc(OC[C@H]3CO[C@](Cn4ccnc4)(c4ccc(Cl)cc4Cl)O3)cc2)CC1 12.2 µM
OC12N=C(c3ccccc3)SC1Cc1cc(Cl)ccc12 (stereo not given) 14 µM
CC(C)(C)c1csc(-c2cc3cc(OCc4ccccc4CC(=O)O)ccc3o2)n1 34 µM
CCN(CC)C(=O)c1cc(S(=O)(=O)Cc2ccccc2)c(N2CCC(c3ccccc3)CC2)cc1N(CC)CCN(C)C 32.6 µM
Clc1ccccc1C(c1ccccc1)(c1ccccc1)n1ccnc1 23.3 µM
Cc1cc(F)ccc1-c1cc(N2CC[C@@H](O)[C@H]2CO)ncc1N(C)C(=O)C(C)(C)c1cc(C(F)(F)F)cc(C(F)(F)F)c1 24.7 µM
CN(C[C@@H](CC[N+]12CCC(C3CCCCC3)(CC1)CC2)c1ccc(Cl)c(Cl)c1)C(=O)c1cc(C(F)(F)F)cc(C(F)(F)F)c1 68 µM
O=C(O)Cc1cc(I)c(Oc2ccc(O)c(I)c2)c(I)c1 79.5 µM
CN(C)c1ccc(C(=C2C=CC(=[N+](C)C)C=C2)c2ccc(N(C)C)cc2)cc1 3.54 µM

outcome, inactive:
CCCCOC(=O)c1ccc(O)cc1
O=C(O)Cn1c(=O)n(Cc2ccc(Br)cc2F)c(=O)c2ccc(Cl)cc21
CCCCCCCC[Si](OCC)(OCC)OCC
CCOC(=O)O[C@H](C)OC(=O)c1ccc2c(c1)cc(C(=O)NC1CCN(C(C)C)CC1)n2Cc1cc(-c2ccc(Cl)s2)on1
Cc1cn([C@H]2C[C@H](N=[N+]=[N-])[C@@H](CO)O2)c(=O)[nH]c1=O
CCCOC(=O)c1cc(O)c(O)c(O)c1
O=C(O)c1ccccc1C(=O)OCc1ccccc1
CCCC(=O)OCCC(C)C
O=C=NCCCCCCN=C=O
NC(=O)c1nc(-c2cccc(-c3cc(F)ccc3OCC(F)(F)C(F)(F)F)c2)n[nH]1
CCCCCCCCCCCO
CCCCCCCCCC(=O)O
O=c1c(-c2ccc(O)cc2)coc2cc(O)cc(O)c12
CCCCCCCCOC(=O)c1cc(O)c(O)c(O)c1
CCCCOC(=O)CC(CC(=O)OCCCC)(OC(C)=O)C(=O)OCCCC
Cc1ncc(CO)c(CO)c1O
CO[C@H]1/C=C/O[C@@]2(C)Oc3c(C)c(O)c4c(O)c(c(/C=N/N5CCN(C)CC5)c(O)c4c3C2=O)NC(=O)/C(C)=C\C=C\[C@H](C)[C@H](O)[C@@H](C)[C@@H](O)[C@@H](C)[C@H](OC(C)=O)[C@@H]1C
Oc1ccc2ccccc2c1
Cc1cccc2ccccc12
O=C(OCCCCCCOC(=O)c1ccccc1)c1ccccc1
CN1C(=O)CC[C@H]1c1cccnc1
CCCCCc1ccc(N)cc1
CC(C)(O)c1ccc(CNC(=O)c2cccnc2Oc2ccc3nonc3c2)cc1
CCCCCCCCCCCCO
O=c1[nH]sc2ccccc12
